Screening data as filed in PubChem BioAssay.
Only some compounds are listed: those with a hit (about 8.2% of all), similar ones and a draw of the others.
KB-V1 cytotox – kills drug-selected multidrug resistant KB-V1 cells; KB-V1 MDR cells viability, CellTiter-Glo, 72 h; Potency, µM (highest dose often 46.1 µM), usual class: cytotoxic; hit rate 3.4% among 400,000; further: on the % scale 0 is the no-effect control and ±100 the full control effect; nearly all actives have a fitted effect of over 60% in size
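Drug-selected KB-V1 cells, grown in DMEM lacking phenol red with 10% FBS, receive compound titrations; after three days at 37 degrees C, surviving cell ATP is quantified by CellTiter-Glo luminescence and responses normalized and curve-fitted.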
ELG1 repair inh – blocks ELG1-dependent DNA repair in HEK293T cells; Potency, µM (top dose mostly 46.1 µM), for inactives: top-dose activity change, negative = inhibition, hits mostly inhibitors; hit rate 2.3% among 330,000; HEK293T ELG1-luciferase reporter, luminescence, 16 h; DNA damage induced by 5-fluorouridine; further: on the % scale 0 is the no-effect control and ±100 the full control effect; nearly all actives have a fitted effect of over 55% in size
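DMSO vehicle served as the neutral condition. Each well held 2,000 cells given 5-fluorouridine plus compound; after 16 hr at 37 °C/5% CO2, ONE-Glo was added and luciferase measured 30 min later.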
MCF10A rerep – inducers of DNA re-replication in MCF 10A breast cells; MCF 10A DNA re-replication, Hoechst nuclear intensity, 48 h; Potency, µM (titrated, usually from 46.1 µM), for the others: top-dose activity, positive = re-replication, hits mostly activators; hit rate 2.9% among 350,000; further: % of control where 0% means no effect; nearly all actives have a fitted effect of over 50% in size
KB-3-1 tox – kills parental KB-3-1 adenocarcinoma cells | KB-3-1 viability, CellTiter-Glo ATP luminescence, 72 h | Potency, µM (doses to about 46.1 µM), most hits filed as cytotoxic | hit rate 1.4% among 400,000 | AID 1347075; further: on the % scale 0 is the no-effect control and ±100 the full control effect; nearly all actives have a fitted effect of over 60% in size
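Cytotoxicity in the drug-sensitive parental line KB-3-1 was scored as loss of CellTiter-Glo luminescence following 72 h incubation with compound. Values come from curve fitting of normalized concentration-response data.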
SW480 rereplic – DNA re-replication induction in SW480 cells; SW480 DNA re-replication, Hoechst DNA content imaging, 48 h; Potency, µM (top dose mostly 46.1 µM), for the others: at the top dose re-replication activation, actives largely listed as activators; hit rate 1.8% among 340,000; further: % of control where 0% means no effect; nearly all actives have a fitted effect of over 55% in size
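250 cells/well; 23 nL cpd via pin tool; 48 hr, 37 C, 5% CO2; Hoechst 40 min; imager read of total nuclear intensity, ex 405/em 500-530 nm.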
Starred values were filed as active, the others as inactive; i = inactive; ? = inconclusive; · = not tested or not shown; ! = not active in a repeat; [ ] = another dose, or the depositor's remark. The call rests on the fitted dose curve; in most records, active means well fitted curve in the direction sought with a large enough effect; inconclusive means small, poorly fitted or top-dose-only effect, or another doubt; inactive means no such curve, though single readings can be large; an effect the other way counts as inactive or inconclusive. Potency means the concentration at half of the fitted maximal effect.

SMILES	KB-V1 cytotox	ELG1 repair inh	MCF10A rerep	KB-3-1 tox	SW480 rereplic
COc1ccc(-c2cc(C(=O)NCCc3ccccc3)no2)cc1OC	?	?	25.4%	i	-3.9%
COc1ccc(Oc2c(OC)cc(NCc3ccc(CN)cc3)c3ncccc23)cc1	i	·	·	i	·
CC(C)Cc1ccc(S(=O)(=O)Nc2cc3c(cc2N2CCOCC2)n(C)c(=O)c(=O)n3C)cc1	i	·	·	i	·
COc1cc2c(cc1OC)C(C)N(C(=O)Nc1cc(C)cc(C)c1)CC2 (centres undefined)	6.51µM*	?	3.66µM*	?	?
CC(C)(C)OC(=O)[C@H](Cc1ccccc1)NC(=O)c1nc[nH]c1C(=O)N[C@@H](Cc1ccccc1)C(=O)OC(C)(C)C	?	?	1.7%	16.4µM*	-6.6%
Cc1c(N=N/C(C(=O)Nc2ccccc2)=C(/O)c2ccccc2)c(=O)n(-c2ccccc2)n1C	i	?	-17.7%	i	6.51µM*
Cc1cccc(N2CC(C(=O)Nc3ccc(S(=O)(=O)N4CCCCC4)cc3)CC2=O)c1C (centres undefined)	i	-12.8%	13µM*	i	7.6%
O=S1(=O)CCN2C(=N1)Sc1c2ccc2c1CCCC2	4.61µM*	?	-9.7%	i	-19.6%
Cn1c(O)c(N=NC(=S)Nc2ccccc2F)c2cc(S(=O)(=O)N3CCOCC3)ccc21	i	1.83µM*	4.7%	?	?
O=C(Nc1cnns1)Oc1ccccc1	i	·	·	i	·
CSc1ccccc1NC(=O)CN(C)CC(=O)c1c(C)[nH]c2ccccc12	20.6µM*	-23.8%	3.1%	i	-6.9%
CC(C)CCN(Cc1ccco1)C(=O)c1cc2c(s1)-c1ccccc1OC2	?	·	·	i	·
CN1CCN(Cc2c(O)ccc3occ(C(=O)c4ccccc4)c23)CC1	i	-2.7%	5.6%	i	-0.2%
COc1cc(CC(=O)OCC(=O)c2ccc(F)cc2)cc(OC)c1OC	i	11.9%	-2.5%	i	-6.3%
CC(=O)N1CCN(c2nc(-c3ccco3)c3c(c2C#N)CC(C)(C)SC3)CC1	i	?	?	i	11.8%
Cc1ccc(-c2nnc(Nc3ccc(Cl)cc3)c3ccccc23)cc1S(=O)(=O)NCC1CCCO1 (centres undefined)	i	·	·	i	·
O=C(Nc1nnc(SCC(=O)N2CCCCC2)s1)c1cccs1	20.6µM*	?	-2.5%	i	-6.1%
O=C(Nc1ccncc1)c1ccc2ccccc2c1	16.4µM*	?	7.0%	i	-2.5%
COc1cc(OC)cc(-c2cc3ncccc3cn2)c1	i	?	17.2%	i	-0.5%
O=C1C2C3C=CC(CO)(O3)C2C(=O)N1c1ccccc1-c1ccccc1 (centres undefined)	i	5.7%	7.31µM*	i	10.3µM*
Cc1cccc(NC(=O)c2cnn3ccccc23)c1C	i	?	?	i	?
O=C(NCc1ccc2c(c1)OCO2)c1nc(Cn2cc(Br)cn2)no1	i	7.1%	-12.7%	i	-10.2%
Cc1ccc(-n2c(/C=C/c3c(C)n(C)c4ccccc34)nc3ccccc3c2=O)cc1	i	·	·	i	·
O=c1cc(CSc2ccccc2)[nH]c2ccc(F)cc12	i	·	·	i	·
CC(C)CCn1c(NCCc2ccccc2)nc2c1c(=O)n(C)c(=O)n2C	13µM*	?	20.0%	?	-2.9%
SMILES	KB-V1 cytotox	ELG1 repair inh	MCF10A rerep	KB-3-1 tox	SW480 rereplic
CC1CCc2nc(N)c(C#N)c(-c3ccncc3)c2C1 (centres undefined)	i	1.9%	6.2%	i	-4.7%
COc1ccc(C2OC(=O)CC2C(=O)NC2CCCCCC2)cc1OC (centres undefined)	13µM*	-1.1%	6.7%	i	?
CCN(CC(=O)Nc1ccccc1C(F)(F)F)CC(=O)c1[nH]c(C)c(C(C)=O)c1C	?	·	·	i	·
O=C(NCc1ccco1)c1ccccc1NS(=O)(=O)c1ccc(Cl)s1	i	?	20.5%	i	-9.2%[9.22 µM]
COc1ccc(C(=O)Oc2c(CN3CCOCC3)cc(Cl)c3cccnc23)cc1	?	?	?	10.3µM*	?
COc1ccc(-n2c(C(C)n3nc(C)c([N+](=O)[O-])c3C)n[nH]c2=S)cc1 (centres undefined)	i	?	-1.1%	i	1.7%
CCC(C(=O)NCc1ccccn1)n1c2ccccc2c2nc(=O)cc(C)n21 (centres undefined)	i	5.0%	-1.8%	i	-24.1%
COC(=O)c1sccc1-c1ccc(C(=O)Nc2ccccc2)o1	13µM*	?	13.2%	?	-2.7%
CCOc1ccc(S(=O)(=O)N2c3ccccc3CC2C)cc1 (centres undefined)	1.46µM*	?	?	1.16µM*	1.64µM*
CCCC12CN3CC(C)(CN(C1)C3c1ccc(CC)cc1)C2=O (centres undefined)	i	·	·	i	·
Cc1nn(CCCC(=O)Nc2cc(C(F)(F)F)ccc2Cl)c(=O)c2c1sc1ccccc12	i	·	·	i	·
S=C(NC1CCCCC1)N1CCc2ccccc2C1	14.6µM*	?	-61.5%	?	6.4%
C[C@@H]1CN([C@@H](C)CO)S(=O)(=O)c2ccc(Br)cc2O[C@H]1CN(C)C(=O)c1ccncc1	i	·	·	i	·
CCOC(=O)c1[nH]c2ccc(F)cc2c1NC(=O)CN1CCN(C/C=C/c2ccccc2)CC1	?	?	14.6µM*	i	?
Clc1ccc(/C=C/c2ccncc2)cc1Cl	i	·	·	?	·
O=C(CN1C(=O)C2(SCC(=O)N2c2ccc(F)cc2)c2ccccc21)NCCc1ccccc1 (centres undefined)	i	·	·	i	·
Cc1cc(Cl)ccc1OCC(=O)Nc1ccccc1N1CCOCC1	14.6µM*	10.9%	20.8%	?	0.6%
O=C1CCCN1CCCNC(=S)Nc1ccc(Nc2ccccc2)cc1	?	14.6µM*	1.8%	i	3.7%
CCCCc1ccc(NC(=O)N2CCN(c3cc(C)nc4ccccc34)CC2)c(C)c1	?	?	17.2%	?	20.6µM*
CCOc1nc(Nc2ccc(OC)c(Cl)c2)nc(N2CCN(c3ccc(OC)cc3)CC2)n1	?	18.4µM*	3.3%	i	8.1%
CCOc1ccc(CNC(=O)c2ccc(-c3nc(CS(=O)(=O)c4ccccc4)c(C)o3)cc2)cc1	?	·	·	i	·
CC(=O)N(Cc1ccc(F)cc1)c1cccc(C)c1C	?	0.2%	-15.4%	i	?
COc1cc(OC)c(OC)cc1/C=C1\CCC/C(=C\c2cc(OC)c(OC)cc2OC)C1=O	?	14.6µM*	16.4µM*	?	?
CC(=O)Nc1cccc(NC(=O)c2ccco2)c1	i	1.5%	10.0%	i	-11.9%
